Compounds without any hit were thinned out: in the full panel of roughly 83,000, 20% have a hit.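 Single-concentration screen, 48 h exposure, 96-well plates. Endpoint: percent growth. Below 10 = active.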 A number with no mark means an inactive call. Active and inactive are the calls of the source.

Common to all, as to assay: NCI-60 one-dose screen, 48 h (100 = growth as untreated, 0 = no growth, -100 = all killed)
Holding throughout (settings): 10 µM unless noted

In assay [1] the test system is DU-145 prostate.
Assay [2] relates to K-562 leukemia.
The subject of assay [3] is MALME-3M melanoma.
In assay [4] the test system is MDA-MB-231 breast.
The test system of assay [5] is RXF 393 renal.
Assay [6] relates to SF-268 CNS.
Assay [7] concerns SF-539 CNS.
The test system of assay [8] is UACC-257 melanoma.
Assay [9] concerns M14 melanoma.
For assay [10], the system named is SF-295 CNS.

Turning to `Cc1ccc(S(=O)(=O)NCCNc2nccc(-c3c(-c4ccc(O)cc4)nc4sccn34)n2)cc1`, the growth in [1] is 102%; in [2], 81.7%; in assay [3] it was 95.6%; in assay [4], 97.7%; in assay [5], 92.2%; in [6], 95.6%. In addition, the growth in assay [7] was 107%; in assay [8], 108%; in [9], 93.3%.
Take `Cc1ccc(Cc2c(C=O)nc(N)[nH]c2=O)c2ccccc12`: the growth in assay [1] is 113%; in [2], 107%; in [3] it was 98.2%; in assay [4], 107%; in assay [5], 106%; in assay [10] it was 118%. Also, the growth is 102% in assay [7], 93.2% in [8] and 101% in assay [9].
For the compound `CC1(C)C(=O)/C(=C\c2ccc(C(F)(F)F)cc2)C[C@]2(C)[C@H]3CC[C@@H]4[C@H]5[C@H](C(=O)/C=C/c6ccc(C(F)(F)F)cc6)CC[C@]5(CO)CC[C@@]4(C)[C@]3(C)CC[C@@H]12`, the growth in [1] was 109%; in [2] it was 86.9%; in assay [3] it was 96.2%; in assay [4] it was 98.4%; in [5], 103%; in [6] it was 89.7%. For the same compound, the growth is 93.7% in assay [7], 101% in assay [8] and 93.1% in [9].
Consider `COc1cc(/C=C/c2cc(/C=C/c3ccc(O)c(OC)c3)n(C(N)=O)n2)ccc1O`, for which the growth in assay [1] is 2.11% (active); in assay [2], -23% (active); in assay [3], -4.94% (active); in assay [4], 3.7% (active); in assay [6] it was -10.7% (active); in assay [10], 4.87% (active). In addition, the figures for the growth in assay [7], in assay [8] and in assay [9] were -26.3% (active), 0.83% (active) and -66.2% (active), respectively.
Take `COc1cc(/C=C/C(=O)c2ccc(Nc3ncnc4cc(OC)c(OC)cc34)cc2)cc(OC)c1`: the growth is 115% in [1]; 41.3% in assay [2]; 118% in [3]; 104% in assay [4]; 98.4% in [6]; 93.3% in [10]. Also, the growth was 101% in assay [7], 95.1% in [8] and 112% in assay [9].
On to `N=C(N)c1ccc(-c2ccc(-c3cncc4ccccc34)s2)cc1F`, for which the growth is -91% (active) in [1]; -50.6% (active) in [2]; -81% (active) in assay [3]; -85.2% (active) in [4]; -74.4% (active) in [6]; -95.1% (active) in assay [10]. In addition, the growth in [7] was -97.7% (active); in assay [8], 111%; in assay [9], 96.3%.
With `Cc1ccc2nc(Cl)cc(=O)n2c1`, the growth is 124% in assay [1]; 135% in [3]; 111% in [4]; 117% in assay [5]; 114% in assay [6]; 113% in assay [10]. The values for the growth in [8] and in assay [9] were 112% and 104%, respectively.
In the case of `C=C1C(=O)O[C@H]2[C@H]1CC/C(COC(=O)NCc1ccccc1OC)=C\CC[C@@]1(C)O[C@@H]21`, the growth in [1] was 20.1%; in [3] it was 68.8%; in assay [4], 46.2%; in assay [5] it was 10%; in assay [6], 53.1%; in assay [7], 28.7%. Besides, the growth in [9] is 33%.
`O=C1c2c(Cl)c(Cl)c(Cl)c(Cl)c2C(=O)C2(Cl)CC=CCC12Cl` (centres undefined): the growth is -74.2% (active) in assay [1]; -3.27% (active) in assay [3]; 18.2% in assay [4]; -78.3% (active) in [5]; -96.2% (active) in assay [6]; 106% in assay [10]. Besides, the growth was 48.1% in assay [7], -34.4% (active) in [8] and -12% (active) in [9].
Consider `Cc1cccc(/C=N/Nc2cc(C)c3cccc(C)c3n2)n1`, for which the growth was 101% in assay [1]; 69.8% in assay [2]; 90.4% in [4]; 98.2% in assay [5]; 101% in assay [6]; 88% in assay [7]. The results for the growth in assay [8] and in [9] were 80% and 98.4%, respectively.
Consider `O=C(CSC1CCc2ccccc21)N/N=C/c1ccccc1O` (centres undefined), for which the growth in assay [1] is 52.8%; in assay [3], 53.3%; in assay [4] it was 45.2%; in assay [5] it was 75.1%; in assay [6], 39.5%; in [7] it was 54.7%. The growth in [9] is 47.4%.
On to `O=C1CCCCC1(c1ccccc1)c1ccccc1`, for which the growth is 101% in [4]; 93.8% in assay [5]; 98.2% in assay [6]; 97% in assay [10]; 94% in assay [7]; 106% in assay [8]. Besides, the growth in assay [9] was 99%.
Take `COc1cc(Nc2ncccc2C(=O)NCc2cn(Cc3cccc(Oc4ccccc4)c3)nn2)cc(OC)c1`: the growth in [1] was 68.9%; in [3], 56.1%; in assay [4], 26.3%; in assay [5], 64.2%; in assay [6], 47.2%; in [10], 28.3%. In addition, the values for the growth in assay [7], in [8] and in [9] were 38.5%, 74% and 31.2%, respectively.
On to `CCN(CC)c1ccc(C(=N)c2ccc(N(CC)CC)cc2)cc1`, for which the growth in assay [2] is -4.1% (active); in assay [3], -32.6% (active); in assay [4] it was -63.3% (active); in assay [5], -31.5% (active); in assay [10], -54.7% (active); in assay [7] it was -68.7% (active). Besides, the figures for the growth in assay [8] and in assay [9] were -39.6% (active) and -93.1% (active), respectively.
As to `NC(=S)N/N=C1\CCCC(C(F)(F)F)C1` (centres undefined), the growth in assay [2] was 46.3%; in [3], 104%; in assay [4], 102%; in [5], 123%; in assay [10], 100%; in assay [7], 101%. Besides, the growth in assay [8] was 73.2%; in [9] it was 95.6%.
Consider `CCCCCCCC/C=C/CCCCCCCC1=NC(C)(C)CN1C(C)(C)CO`, for which the growth in assay [2] is -58.6% (active); in [3], -12.9% (active); in assay [4], 17.5%; in assay [5], 13.1%; in [6], 53.6%; in assay [10] it was 86.9%. Moreover, the values for the growth in assay [7], in assay [8] and in assay [9] were 77.1%, -28.5% (active) and -84.7% (active), respectively.

These data come from PubChem BioAssay (NCI).
